Laboratory results reported in PubChem BioAssay (NCATS).
Inconclusive results are not listed. Active and inactive are the calls of the source. The call rests on the fitted dose curve; in most records, active means well fitted inhibition curve with a large enough effect; inconclusive means small, poorly fitted or top-dose-only effect; inactive means flat fitted curve, though single readings scatter.

Legend:
[1] = test system: SC27B; assay: qHTS profiling for inhibitors of Plasmodium falciparum proliferation (AID 504749); settings: P. falciparum in erythrocytes, SYBR Green DNA, 72 h; series mostly up to 28.7 µM
Summary of the method: (§1)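 Quantitative HTS: compounds pinned into medium, infected erythrocytes added (0.3% parasitemia, 2.5% hematocrit), 72 h culture at 37 C under 5% CO2. Saponin/Triton lysis with SYBR Green I, overnight RT, then fluorescence read.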

[2] = test system: TAB113; assay: as above; settings: P. falciparum in erythrocytes, SYBR Green DNA, 72 h; series mostly up to 28.7 µM
Summary of the method: as §1

[3] = test system: TAB165; assay: as above; settings: P. falciparum in erythrocytes, SYBR Green DNA, 72 h; series mostly up to 28.7 µM
Summary of the method: as §1

[4] = test system: W2; assay: as above; settings: P. falciparum in erythrocytes, SYBR Green DNA, 72 h; series mostly up to 28.7 µM
Summary of the method: as §1

[5] = test system: CRL-7250; assay: Cytotoxic Profiling of Annotated Libraries Using Quantitative High-Throughput Screening (AID 1296008); settings: Five cell lines viability, CellTiter-Glo ATP luminescence, 48-72 h; max response: hits give low values; on max response: on the % scale 0 is the no-effect control and ±100 the full control effect
Summary of the method: (§2)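 Compounds were pin-transferred onto cells and incubated 48 or 72 hr at 37 degree Celsius, 95% humidity. CellTiter-Glo was added, plates sat 10 min at room temperature, then ATP-coupled luminescence was imaged as the viability read-out.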

[6] = test system: HEK293; assay: as above; settings: Five cell lines viability, CellTiter-Glo ATP luminescence, 48-72 h; max response: hits give low values
Summary of the method: as §2

[7] = test system: HaCat; assay: as above; settings: Five cell lines viability, CellTiter-Glo ATP luminescence, 48-72 h; max response: hits give low values
Summary of the method: as §2

[8] = test system: PC26; assay: qHTS profiling for inhibitors of Plasmodium falciparum proliferation (AID 504749); settings: P. falciparum in erythrocytes, SYBR Green DNA, 72 h; series mostly up to 28.7 µM
Summary of the method: as §1

[9] = test system: TAB109; assay: as above; settings: P. falciparum in erythrocytes, SYBR Green DNA, 72 h; series mostly up to 28.7 µM
Summary of the method: as §1

[10] = test system: PC49; assay: as above; settings: P. falciparum in erythrocytes, SYBR Green DNA, 72 h; series mostly up to 28.7 µM
Summary of the method: as §1
Further: nearly all actives have a fitted effect of over 60% in size.
Potency means the concentration at half of the fitted maximal effect.

CCOCCn1c(N2CCCN(C)CC2)nc2ccccc21
inactive: Potency [1] | Potency [2] | Potency [3] | max response [5] -16.3% | max response [6] -5.73% | max response [7] 1.76%
active: Potency [4] 4.78 µM

CCN(CC)CCOC(=O)C1(c2ccccc2)CCCC1
active: Potency [2] 0.005 µM
inactive: Potency [8] | Potency [1] | Potency [9] | Potency [3] | max response [5] -4.97% | outcome [6]

C#C[C@]1(O)CC[C@H]2[C@@H]3CCC4=CC(=O)CC[C@@H]4[C@H]3CC[C@@]21CC
inactive: Potency [8] | Potency [10] | Potency [1] | Potency [9] | Potency [2] | Potency [3] | max response [5] -4.9% | max response [6] -17.9%

CC(C)(C)NC[C@H](O)COc1nsnc1N1CCOCC1
active: Potency [8] 12 µM | Potency [1] 12.6 µM | Potency [9] 5.01 µM | Potency [2] 6.31 µM | Potency [3] 5.01 µM | Potency [4] 1.51 µM
inactive: max response [5] -0.569% | max response [6] 1.26%

COc1cc(C)nc(-n2nc(C)cc2OC)n1
inactive: Potency [8] | Potency [10] | Potency [1] | Potency [9] | Potency [2] | Potency [3] | Potency [4] | max response [5] -9.05% | max response [6] -7.38%

O=[N+]([O-])c1cccc(S(=O)(=O)NCCNS(=O)(=O)c2cccc([N+](=O)[O-])c2)c1
inactive: Potency [10] | Potency [1] | Potency [2] | outcome [5] | max response [6] -16% | max response [7] 0.408%

Nc1ccc(S(=O)(=O)NCc2ccccc2)cc1
inactive: Potency [8] | Potency [10] | Potency [1] | Potency [9] | Potency [2] | Potency [3] | Potency [4] | max response [5] -13.3% | max response [6] 3.66%

COc1cc([C@H]2Oc3cc([C@H]4Oc5cc(O)cc(O)c5C(=O)[C@@H]4O)ccc3O[C@@H]2CO)ccc1O
inactive: Potency [10] | Potency [9] | outcome [5] | max response [6] -17.6% | max response [7] -5.16%

CN1CCN(CCC(=O)N2c3ccccc3Sc3ccc(C(F)(F)F)cc32)CC1
inactive: Potency [1] | Potency [2] | outcome [7]
active: Potency [4] 4.26 µM | Potency [5] 15 µM | Potency [6] 23.7 µM

CN(C)C(=O)Nc1ccc(Cl)c(Cl)c1
active: Potency [10] 3.55 µM
inactive: Potency [9] | Potency [2] | Potency [3] | max response [5] 2.46% | max response [6] 3.61% | max response [7] -27.1%

CCN(CC)CCOc1ccccc1C(=O)CCc1ccccc1
active: Potency [4] 2.13 µM | Potency [6] 11.9 µM
inactive: Potency [10] | Potency [2] | max response [5] -0.916% | outcome [7]

N=C(N)N1CCc2ccccc2C1
inactive: Potency [8] | Potency [10] | Potency [1] | Potency [9] | Potency [2] | Potency [3] | Potency [4] | max response [5] -4.65% | max response [6] -8.82%

Clc1cccc(C(c2ccc3nc[nH]c3c2)n2ccnc2)c1 (stereo not given)
inactive: Potency [10] | max response [5] -3.34% | max response [6] 1.25% | max response [7] -3.24%
active: Potency [1] 10 µM | Potency [3] 7.94 µM

CCOC(=O)c1c(N)sc2c1CCN(Cc1ccccc1)C2
active: Potency [8] 5.36 µM | Potency [10] 5.01 µM | Potency [1] 10 µM | Potency [9] 4.47 µM | Potency [2] 11.2 µM | Potency [3] 5.01 µM | Potency [4] 4.78 µM | Potency [5] 18.8 µM | Potency [6] 11.9 µM

NCc1ccccc1Sc1ccccc1CO
inactive: Potency [10] | Potency [1] | Potency [2] | max response [5] -5.17% | max response [6] -7.72% | max response [7] -3.87%
active: Potency [4] 4.78 µM

OC[C@H]1O[C@@H]2O[C@H]3[C@H](O)[C@@H](O)[C@@H](O[C@H]4[C@H](O)[C@@H](O)[C@@H](O[C@H]5[C@H](O)[C@@H](O)[C@@H](O[C@H]6[C@H](O)[C@@H](O)[C@@H](O[C@H]7[C@H](O)[C@@H](O)[C@@H](O[C@H]8[C@H](O)[C@@H](O)[C@@H](O[C@H]1[C@H](O)[C@H]2O)O[C@@H]8CO)O[C@@H]7CO)O[C@@H]6CO)O[C@@H]5CO)O[C@@H]4CO)O[C@@H]3CO
inactive: Potency [8] | Potency [10] | Potency [1] | Potency [9] | Potency [2] | Potency [3] | Potency [4] | outcome [5] | outcome [6]

O=C(O)CCNC(=O)c1ccccc1
inactive: Potency [8] | Potency [10] | Potency [1] | Potency [9] | Potency [2] | Potency [3] | Potency [4] | max response [5] 4.33% | outcome [6]

CCCc1ncc(C[n+]2ccccc2C)c(N)n1
inactive: Potency [8] | Potency [10] | Potency [1] | Potency [9] | Potency [2] | Potency [3] | Potency [4] | outcome [5] | max response [6] -18.1%

CCCCCCCC/C=C\CCCCCCCCN
inactive: Potency [8] | Potency [10] | Potency [1] | Potency [9] | Potency [2] | Potency [3] | Potency [4] | outcome [5] | max response [6] -3.13%
